According to the supplement of paper PMC11732987, “Enantioselective OTUD7B fragment discovery through chemoproteomics screening and high-throughput optimisation” (Communications Chemistry, 2025):

Tests used:
Assay in all cases: log2 ratio of Biotin-Ahx-Ub-VS probe labelling (fragment/DMSO); higher = less target engagement (more negative = stronger competition), active = hit call of the paper (q ≤ 0.05, log2 ratio ≤ -1)
Settings in all cases: compound concentration: 200 uM; treatment time: 3 h
[1] = target: T1, USP19 (UniProt O94966)
T1 sequence (whole entry): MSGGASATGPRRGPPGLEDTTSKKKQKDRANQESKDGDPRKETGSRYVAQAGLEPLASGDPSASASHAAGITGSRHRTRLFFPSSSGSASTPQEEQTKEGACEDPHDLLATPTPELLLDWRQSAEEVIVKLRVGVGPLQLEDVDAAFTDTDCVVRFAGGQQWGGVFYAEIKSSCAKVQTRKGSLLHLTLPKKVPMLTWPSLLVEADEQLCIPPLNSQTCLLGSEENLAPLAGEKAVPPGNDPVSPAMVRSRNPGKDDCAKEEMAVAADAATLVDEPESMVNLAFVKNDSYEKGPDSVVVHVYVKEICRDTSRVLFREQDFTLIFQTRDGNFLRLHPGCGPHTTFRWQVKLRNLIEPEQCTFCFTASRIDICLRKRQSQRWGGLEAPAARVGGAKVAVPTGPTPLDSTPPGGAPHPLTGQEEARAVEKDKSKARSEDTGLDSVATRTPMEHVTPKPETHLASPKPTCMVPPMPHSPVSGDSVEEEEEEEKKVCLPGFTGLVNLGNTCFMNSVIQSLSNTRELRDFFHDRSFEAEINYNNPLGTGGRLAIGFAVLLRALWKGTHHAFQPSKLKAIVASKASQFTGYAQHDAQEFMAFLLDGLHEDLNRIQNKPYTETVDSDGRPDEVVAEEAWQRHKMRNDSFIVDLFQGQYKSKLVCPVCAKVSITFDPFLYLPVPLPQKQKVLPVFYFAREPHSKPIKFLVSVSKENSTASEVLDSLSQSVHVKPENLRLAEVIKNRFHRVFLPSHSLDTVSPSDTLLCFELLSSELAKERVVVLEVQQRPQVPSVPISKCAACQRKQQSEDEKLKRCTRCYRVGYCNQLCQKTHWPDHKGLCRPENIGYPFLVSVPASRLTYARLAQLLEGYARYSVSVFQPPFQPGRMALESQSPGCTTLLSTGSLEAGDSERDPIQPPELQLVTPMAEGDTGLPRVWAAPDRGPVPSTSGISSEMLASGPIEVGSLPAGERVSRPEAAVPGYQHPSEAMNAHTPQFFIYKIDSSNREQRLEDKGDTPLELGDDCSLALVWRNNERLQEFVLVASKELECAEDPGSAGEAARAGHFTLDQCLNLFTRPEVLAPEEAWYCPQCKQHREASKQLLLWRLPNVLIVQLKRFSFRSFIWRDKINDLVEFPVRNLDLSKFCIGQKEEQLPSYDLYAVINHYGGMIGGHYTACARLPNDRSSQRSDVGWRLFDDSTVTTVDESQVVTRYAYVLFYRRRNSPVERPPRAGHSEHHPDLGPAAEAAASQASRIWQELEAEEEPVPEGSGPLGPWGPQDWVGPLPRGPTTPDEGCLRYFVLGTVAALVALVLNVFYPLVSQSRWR
Procedure, shortened: (§1)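 Fragment (200 µM) or vehicle was incubated for 3 h with triplicate HEK293T lysate samples of 495 µg, which were then treated with Biotin-Ahx-Ub-VS at 0.5 µM final for 1 h. Labelled DUBs were enriched on NeutrAvidin, digested with LysC and trypsin, and analysed by diaPASEF LC-MS/MS. Values are average log2 fragment/vehicle ratios from an unpaired t-test on global-median-normalised Spectronaut label-free quantities, using proteins with ≥2 unique peptides.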

[2] = target: T2, USP22 (UniProt Q9UPT9)
T2 sequence (whole entry): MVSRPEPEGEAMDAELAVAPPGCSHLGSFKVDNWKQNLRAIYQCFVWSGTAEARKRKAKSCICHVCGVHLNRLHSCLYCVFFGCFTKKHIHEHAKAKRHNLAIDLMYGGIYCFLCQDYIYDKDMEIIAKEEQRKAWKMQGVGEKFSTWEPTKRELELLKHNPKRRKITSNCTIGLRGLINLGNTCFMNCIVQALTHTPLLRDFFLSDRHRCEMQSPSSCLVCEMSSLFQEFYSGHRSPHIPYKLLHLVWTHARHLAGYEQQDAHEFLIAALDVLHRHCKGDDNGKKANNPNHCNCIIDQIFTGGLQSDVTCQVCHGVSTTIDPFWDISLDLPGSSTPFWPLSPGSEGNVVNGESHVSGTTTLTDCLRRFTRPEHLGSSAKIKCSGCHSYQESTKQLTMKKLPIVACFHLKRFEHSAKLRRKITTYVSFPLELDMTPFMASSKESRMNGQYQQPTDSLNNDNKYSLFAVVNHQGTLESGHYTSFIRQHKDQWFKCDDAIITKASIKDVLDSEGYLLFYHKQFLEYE
Procedure, shortened: as §1

[3] = target: USP24 (UniProt Q9UPU5)
Chain of USP24 (Q9UPU5 whole entry): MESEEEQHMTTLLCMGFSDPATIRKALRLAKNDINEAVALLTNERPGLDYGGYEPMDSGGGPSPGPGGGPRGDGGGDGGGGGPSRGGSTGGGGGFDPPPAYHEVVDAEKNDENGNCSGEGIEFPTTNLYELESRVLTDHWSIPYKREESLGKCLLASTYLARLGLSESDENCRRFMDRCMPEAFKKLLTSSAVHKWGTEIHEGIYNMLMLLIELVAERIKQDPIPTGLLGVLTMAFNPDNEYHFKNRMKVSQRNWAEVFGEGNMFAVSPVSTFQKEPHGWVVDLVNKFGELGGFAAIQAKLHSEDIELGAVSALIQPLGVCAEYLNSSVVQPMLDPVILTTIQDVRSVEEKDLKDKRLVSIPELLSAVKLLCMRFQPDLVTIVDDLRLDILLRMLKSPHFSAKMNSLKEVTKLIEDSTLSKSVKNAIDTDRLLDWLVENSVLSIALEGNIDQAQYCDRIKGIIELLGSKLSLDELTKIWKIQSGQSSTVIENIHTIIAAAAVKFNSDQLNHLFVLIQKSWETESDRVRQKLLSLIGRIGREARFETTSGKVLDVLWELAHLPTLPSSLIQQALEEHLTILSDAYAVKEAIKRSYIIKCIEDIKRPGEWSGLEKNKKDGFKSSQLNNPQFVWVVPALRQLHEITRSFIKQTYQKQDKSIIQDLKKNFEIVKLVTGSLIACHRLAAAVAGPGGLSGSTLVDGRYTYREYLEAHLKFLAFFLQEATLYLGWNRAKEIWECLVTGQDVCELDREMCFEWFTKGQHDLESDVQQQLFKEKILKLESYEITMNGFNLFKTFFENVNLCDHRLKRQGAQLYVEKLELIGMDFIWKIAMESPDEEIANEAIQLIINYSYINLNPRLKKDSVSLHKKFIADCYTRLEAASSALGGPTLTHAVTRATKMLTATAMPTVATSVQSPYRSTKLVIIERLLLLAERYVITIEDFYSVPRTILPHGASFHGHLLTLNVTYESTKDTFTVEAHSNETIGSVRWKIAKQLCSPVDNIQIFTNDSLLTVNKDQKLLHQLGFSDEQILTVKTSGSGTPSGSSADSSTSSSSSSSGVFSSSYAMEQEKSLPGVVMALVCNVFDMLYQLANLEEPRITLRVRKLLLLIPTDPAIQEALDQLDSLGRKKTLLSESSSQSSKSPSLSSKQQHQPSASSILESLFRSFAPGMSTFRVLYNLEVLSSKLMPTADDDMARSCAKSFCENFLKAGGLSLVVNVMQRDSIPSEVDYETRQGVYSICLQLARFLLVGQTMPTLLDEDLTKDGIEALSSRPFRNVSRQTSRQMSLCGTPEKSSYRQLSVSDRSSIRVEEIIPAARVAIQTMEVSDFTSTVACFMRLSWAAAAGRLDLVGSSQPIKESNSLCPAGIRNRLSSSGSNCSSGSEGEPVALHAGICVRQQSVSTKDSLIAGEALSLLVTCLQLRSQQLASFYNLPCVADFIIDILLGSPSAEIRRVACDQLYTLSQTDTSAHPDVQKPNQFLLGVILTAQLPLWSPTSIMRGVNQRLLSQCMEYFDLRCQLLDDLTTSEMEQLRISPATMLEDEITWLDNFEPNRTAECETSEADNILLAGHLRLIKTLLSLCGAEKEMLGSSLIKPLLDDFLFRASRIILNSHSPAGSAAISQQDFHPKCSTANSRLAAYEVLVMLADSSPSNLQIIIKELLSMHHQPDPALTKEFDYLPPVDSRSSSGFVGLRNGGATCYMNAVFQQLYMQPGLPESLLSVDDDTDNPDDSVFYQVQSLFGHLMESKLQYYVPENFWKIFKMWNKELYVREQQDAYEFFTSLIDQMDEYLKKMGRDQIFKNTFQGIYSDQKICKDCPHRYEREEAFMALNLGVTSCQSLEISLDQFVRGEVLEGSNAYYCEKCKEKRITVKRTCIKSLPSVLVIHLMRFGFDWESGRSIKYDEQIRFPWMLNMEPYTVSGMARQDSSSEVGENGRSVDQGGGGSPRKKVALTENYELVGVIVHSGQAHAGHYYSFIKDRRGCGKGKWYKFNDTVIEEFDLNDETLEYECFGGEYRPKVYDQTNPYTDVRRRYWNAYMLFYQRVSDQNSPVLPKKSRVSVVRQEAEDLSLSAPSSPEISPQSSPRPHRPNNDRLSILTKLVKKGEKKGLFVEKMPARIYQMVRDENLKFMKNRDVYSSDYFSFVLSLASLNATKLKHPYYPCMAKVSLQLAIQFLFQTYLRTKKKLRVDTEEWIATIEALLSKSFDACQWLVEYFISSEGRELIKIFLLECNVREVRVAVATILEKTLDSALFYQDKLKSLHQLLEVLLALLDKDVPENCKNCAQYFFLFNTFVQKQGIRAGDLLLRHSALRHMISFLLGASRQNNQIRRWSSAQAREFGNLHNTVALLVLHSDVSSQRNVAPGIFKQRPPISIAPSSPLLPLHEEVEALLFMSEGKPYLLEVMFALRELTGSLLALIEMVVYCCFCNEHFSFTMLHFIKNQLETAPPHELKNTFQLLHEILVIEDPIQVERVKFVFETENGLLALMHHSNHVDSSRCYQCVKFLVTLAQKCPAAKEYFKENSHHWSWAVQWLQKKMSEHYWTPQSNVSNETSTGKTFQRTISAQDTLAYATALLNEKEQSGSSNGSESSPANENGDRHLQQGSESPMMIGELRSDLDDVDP
Procedure, shortened: as §1

[4] = target: T3, USP25 (UniProt Q9UHP3)
T3 sequence (whole entry): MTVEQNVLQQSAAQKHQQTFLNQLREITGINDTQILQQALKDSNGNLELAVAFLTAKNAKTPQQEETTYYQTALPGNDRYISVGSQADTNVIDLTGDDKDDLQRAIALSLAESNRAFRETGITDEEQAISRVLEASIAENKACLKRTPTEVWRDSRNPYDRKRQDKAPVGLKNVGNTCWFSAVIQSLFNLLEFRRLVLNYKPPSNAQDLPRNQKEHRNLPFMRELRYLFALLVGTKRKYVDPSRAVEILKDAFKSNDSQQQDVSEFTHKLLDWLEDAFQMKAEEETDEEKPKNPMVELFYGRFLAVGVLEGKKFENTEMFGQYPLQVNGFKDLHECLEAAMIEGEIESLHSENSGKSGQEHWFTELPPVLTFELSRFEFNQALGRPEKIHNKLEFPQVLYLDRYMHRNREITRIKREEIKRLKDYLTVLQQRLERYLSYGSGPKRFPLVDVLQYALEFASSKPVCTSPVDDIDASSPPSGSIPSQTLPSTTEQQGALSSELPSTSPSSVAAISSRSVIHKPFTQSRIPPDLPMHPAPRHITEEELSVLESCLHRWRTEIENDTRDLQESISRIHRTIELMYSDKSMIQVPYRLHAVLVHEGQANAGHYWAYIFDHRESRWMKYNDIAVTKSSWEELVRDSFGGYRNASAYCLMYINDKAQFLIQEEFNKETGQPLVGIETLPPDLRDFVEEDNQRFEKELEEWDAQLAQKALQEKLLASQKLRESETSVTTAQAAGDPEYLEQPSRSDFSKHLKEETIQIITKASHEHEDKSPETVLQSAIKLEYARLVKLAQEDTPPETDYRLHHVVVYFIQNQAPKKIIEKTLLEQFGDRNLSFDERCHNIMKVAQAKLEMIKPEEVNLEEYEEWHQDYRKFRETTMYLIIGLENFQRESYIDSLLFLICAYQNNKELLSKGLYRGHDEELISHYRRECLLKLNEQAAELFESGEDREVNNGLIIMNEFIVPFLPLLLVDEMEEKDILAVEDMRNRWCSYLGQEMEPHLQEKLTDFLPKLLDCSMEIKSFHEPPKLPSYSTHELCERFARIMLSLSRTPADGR
Procedure, shortened: as §1

[5] = target: T4, USP28 (UniProt Q96RU2)
T4 sequence (whole entry): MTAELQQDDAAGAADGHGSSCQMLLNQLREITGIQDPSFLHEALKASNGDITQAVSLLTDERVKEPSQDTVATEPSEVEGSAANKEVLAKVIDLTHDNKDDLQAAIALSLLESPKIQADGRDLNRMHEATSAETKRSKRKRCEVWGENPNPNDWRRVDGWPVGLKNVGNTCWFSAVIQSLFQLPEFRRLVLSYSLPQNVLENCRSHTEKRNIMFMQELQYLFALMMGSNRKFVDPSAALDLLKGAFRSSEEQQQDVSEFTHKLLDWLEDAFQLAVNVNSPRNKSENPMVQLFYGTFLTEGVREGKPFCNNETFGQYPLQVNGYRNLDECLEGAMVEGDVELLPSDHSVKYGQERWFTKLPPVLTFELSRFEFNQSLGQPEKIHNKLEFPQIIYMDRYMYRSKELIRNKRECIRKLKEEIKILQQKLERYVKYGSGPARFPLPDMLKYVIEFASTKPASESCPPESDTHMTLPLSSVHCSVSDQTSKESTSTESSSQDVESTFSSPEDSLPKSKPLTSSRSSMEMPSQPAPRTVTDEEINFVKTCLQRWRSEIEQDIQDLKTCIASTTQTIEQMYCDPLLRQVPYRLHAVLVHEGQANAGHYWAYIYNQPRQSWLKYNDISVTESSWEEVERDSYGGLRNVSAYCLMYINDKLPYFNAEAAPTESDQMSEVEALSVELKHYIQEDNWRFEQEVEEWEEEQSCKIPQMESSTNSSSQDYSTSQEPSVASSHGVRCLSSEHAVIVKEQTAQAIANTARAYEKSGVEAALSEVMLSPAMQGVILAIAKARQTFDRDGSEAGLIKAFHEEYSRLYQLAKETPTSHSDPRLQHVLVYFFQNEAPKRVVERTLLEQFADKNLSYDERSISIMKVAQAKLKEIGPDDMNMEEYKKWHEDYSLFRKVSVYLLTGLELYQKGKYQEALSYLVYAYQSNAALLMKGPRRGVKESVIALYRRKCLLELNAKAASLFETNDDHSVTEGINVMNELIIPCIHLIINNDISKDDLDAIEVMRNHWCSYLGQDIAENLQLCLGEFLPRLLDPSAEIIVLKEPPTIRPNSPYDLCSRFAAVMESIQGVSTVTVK
Procedure, shortened: as §1

Measured: log2 ratio of Biotin-Ahx-Ub-VS probe labelling

Cl.O=C(CCl)N1CCCC(c2ncc[nH]2)C1 (stereo not given)
inactive: [1] -0.0532 | [2] 0.0588 | [3] -0.108 | [4] -0.511 | [5] -0.212
